The record followed here is PubChem BioAssay AID1220 (Sanford-Burnham Center for Chemical Genomics, 2008).

Molecules are shown by their SMILES. Out of some 190,000 compounds screened, about 1,300 (0.68%) were called active. The sample as a whole holds a higher share of actives than the screen did. A number with no mark means an inactive call. No stated cut-off is given here; in the data, active means inhibition above about 50%; inactive means the rest.

The inhibition is the relative decrease from the control value, in per cent.

In the experiment the target is Mannose-6-phosphate isomerase (Homo sapiens) (UniProt P34949). Description: MPI inhibition at elevated mannose 6-phosphate – biochemical, fluorescence intensity, high mannose 6-phosphate, primary screen (AID 1220). As to conditions: recombinant PMI enzyme, coupled fluorescence intensity; at 20 µM; stronger effect = higher value.
Chain of Mannose-6-phosphate isomerase (Homo sapiens) (P34949 whole entry, looked up): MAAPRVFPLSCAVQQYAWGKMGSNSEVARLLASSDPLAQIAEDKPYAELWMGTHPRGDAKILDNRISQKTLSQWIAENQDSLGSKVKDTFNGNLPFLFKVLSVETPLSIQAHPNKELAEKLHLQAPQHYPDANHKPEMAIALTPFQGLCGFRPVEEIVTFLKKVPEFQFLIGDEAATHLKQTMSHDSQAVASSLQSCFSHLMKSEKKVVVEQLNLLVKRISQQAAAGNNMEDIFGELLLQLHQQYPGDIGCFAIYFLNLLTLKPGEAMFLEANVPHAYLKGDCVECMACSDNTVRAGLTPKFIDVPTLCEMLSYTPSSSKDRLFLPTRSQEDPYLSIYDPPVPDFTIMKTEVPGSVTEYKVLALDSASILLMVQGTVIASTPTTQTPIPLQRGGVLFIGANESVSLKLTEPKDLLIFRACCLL
For the compound `COCCNC(=O)/C(C#N)=C/c1ccc(-c2ccc(OC)cc2[N+](=O)[O-])o1`, the inhibition is 42.2%.

With `O=C(Nc1ccccc1)C1=C[C@H](c2ccc3c(c2)OCO3)C[C@H](OCCCCO)O1`, the inhibition is 12.1%.

`CCOc1ccc(CCNC(=O)COC(=O)c2cccnc2OCC)cc1OCC`: the inhibition is 14.4%.

Take `Cc1ccc(N2CCN(C(=O)c3cc(C(=O)c4ccccc4C)c[nH]3)CC2)c(C)c1`: the inhibition is 16.7%.

With `CCn1cc(Cl)c(C(=O)Nc2nc3ccccc3n2CCN2CCCCC2)n1`, the inhibition was -2.9%.

With `Cc1cccc(C)c1OCC(=O)Nc1nnc(C2CCCO2)s1` (configuration not stated), the inhibition is 53.1% (active).

With `CN(C)c1ccc(N=Cc2ccco2)cc1`, the inhibition is 63.2% (active).

With `COc1ccccc1NC(=O)C1=C(C)NC(=O)NC1c1ccccc1[N+](=O)[O-]` (configuration not stated), the inhibition is 19.9%.

With `CC(C)C(=O)N1c2ccccc2NC2=C(C(=O)CCC2)C1c1ccc(N(C)C)cc1` (configuration not stated), the inhibition was 60.7% (active).

For the compound `Cc1c(CN2CCCCC2)c(O)n(CCCO)c(=O)c1C#N`, the inhibition is 52.1% (active).

On to `C=CCSc1nnc(NC(=O)CSc2nc3ccccc3[nH]2)s1`, for which the inhibition was 4.3%.

For the compound `CCc1c(C(=O)Nc2ccc(OC)c(Cl)c2)[nH]c(C)c1C(C)=O`, the inhibition was -0.2%.

With `C=CCOn1c(=O)c(-c2ccccc2)[n+]([O-])c2ccccc21`, the inhibition is 12%.

With `COc1cccc(/C=N/N2CCOCC2)c1O`, the inhibition was 3.6%.

As for `CCn1c(SCC(=O)NCc2ccccc2)nc2c(c1=O)SC(C)C2` (configuration not stated), the inhibition was 2.5%.

On to `CCOC(=O)c1ccc(N2C(=O)CC(N3CCOCC3)C2=O)cc1` (configuration not stated), for which the inhibition was -0.3%.

`Cc1ccc(/C=C/C2=NN(C)C(=O)CC2)cc1`: the inhibition is -3.3%.

Regarding `COC(=O)C1=C(C)OC(N)=C(C#N)C1c1ccco1` (configuration not stated), the inhibition is 2.9%.

For `COc1cc(C(=O)NCC(C)C)cc(OC)c1OC`, the inhibition is -10.5%.

As to `Cc1csc(NC(=O)C2C3C=CC(O3)C2C(=O)O)n1` (configuration not stated), the inhibition is 5%.

In the case of `C#Cc1ccc([C@@H]2C=C(C(=O)NCc3ccccc3)O[C@H](OCc3ccc(CO)cc3)C2)cc1`, the inhibition is 50.8% (active).

Take `O=C(CCNC(=O)Cn1ccc2ccccc2c1=O)NCCCN1CCOCC1`: the inhibition is 10.9%.

Take `N#CC1=C(N)Oc2[nH]c(=S)[nH]c(=O)c2C12C(=O)Nc1ccccc12` (configuration not stated): the inhibition is 46.2%.

Consider `COc1ccc(CNc2oc(Cc3cccc4ccccc34)nc2C#N)cc1`, for which the inhibition was 9.4%.

Take `Cn1ccnc1Sc1cc(NCCCO)c([N+](=O)[O-])c2nonc12`: the inhibition was 24.2%.

Regarding `CCOC(=O)c1c(N)c(C#N)cn1-c1ccccc1`, the inhibition is 10%.

On to `COc1ccc2c(c1O)-c1ccccc1CCN(C)C2`, for which the inhibition is 7.3%.

Regarding `CCN(C(=O)COC(=O)c1ccc2[nH]c3c(c2c1)CCCC3)C1CCS(=O)(=O)C1` (configuration not stated), the inhibition was -6%.

`CCN1CCCc2cc(CN(CCN3CCOCC3)C(=S)Nc3ccc(OC)c(OC)c3)ccc21`: the inhibition is 22.3%.

`COc1ccc(C(=O)Oc2cccc3cccnc23)cc1[N+](=O)[O-]`: the inhibition was 51.9% (active).

As for `CC1CCN(C(C(=O)NC2CCCCC2)c2cc3c(cc2[N+](=O)[O-])OCO3)CC1` (configuration not stated), the inhibition was 61.1% (active).

As to `O=S(=O)(/N=C/c1c(O)ccc2ccccc12)c1cccs1`, the inhibition is 27.7%.

`CCN(CC)c1ccc2c(C)c(Cl)c(=O)oc2c1`: the inhibition is -1.9%.

Regarding `COc1cc(C(Nc2ccccn2)c2ccc3ccc(C)nc3c2O)cc(OC)c1O` (configuration not stated), the inhibition is 62.2% (active).

For `Nc1cnccc1C(=O)O`, the inhibition was 63.7% (active).

`COc1cc(CNCCCCO)ccc1OCc1ccccc1F`: the inhibition was 2.9%.

`O=[N+]([O-])c1cc([N+](=O)[O-])c2c(=Nc3ccccc3)n(-c3ccccc3)n(O)c2c1`: the inhibition was 52.9% (active).

`CC(C)CCNC(=O)C(c1ccc(O)cc1)N(C(=O)C1COc2ccccc2O1)c1cccc(O)c1` (configuration not stated): the inhibition is 60.7% (active).

On to `CN1C(=O)N(C)c2ccc(C=O)c3cccc1c23`, for which the inhibition is 63.6% (active).

Consider `CCOC(=O)C1(Cc2ccccc2C)CCCN(Cc2cn(C)nc2C)C1` (configuration not stated), for which the inhibition was 12.5%.

In the case of `Cc1nc(SCC(=O)c2ccc(F)cc2)n[nH]1`, the inhibition was 12.9%.

Turning to `N#C/C(=C\c1ccc(N2CCOCC2)cc1)c1ccccc1`, the inhibition was 2.5%.

Take `CCOc1cc(NC(=S)Nc2ccc(Cl)cc2)c(OCC)cc1NC(C)=O`: the inhibition was 55.9% (active).

`CC(=O)N1C(=O)C2(C(C#N)=C(N)Oc3cc(C)oc(=O)c32)c2ccccc21` (configuration not stated): the inhibition was 11%.

Consider `O=C(NCCN1CCN(c2ccccc2)CC1)C1(S(=O)(=O)c2ccc(Cl)cc2)CC1`, for which the inhibition is 18%.

Regarding `CC(C)CN1C(=O)/C(=C(/C#N)C(=O)NC2CCCCC2)c2ccccc21`, the inhibition is 20%.

For the compound `O=C(C/C=N/OCc1ccc(Cl)cc1)c1cnc(-c2ccccc2)s1`, the inhibition is 13.5%.

In the case of `C#CC(CC)(CC)NC(=O)Nc1ccccc1C(=O)OC`, the inhibition was 64.6% (active).

Regarding `Cc1ccc(-c2cc(C(=O)O)n(-c3ccc(S(N)(=O)=O)cc3)n2)cc1`, the inhibition is -17.2%.

`CCc1ccccc1NC1Nc2cc(C)nn2S1` (configuration not stated): the inhibition was 27.6%.

With `COc1ccc(C(=O)NC(C)c2nnc(SCC(=O)Nc3nc4ccccc4s3)n2C)cc1` (configuration not stated), the inhibition is 4.8%.

For `COc1ccccc1CNC(=O)COc1ccc([N+](=O)[O-])cc1`, the inhibition was 2.1%.

`O/N=C/c1cn(-c2ccccc2)nn1`: the inhibition is 6.9%.

As for `Cc1cc(NN)nc(NS(=O)(=O)c2ccccc2)n1`, the inhibition is 5%.

For the compound `CC(C)N(C(=O)CSc1nnc(CNc2ccc(F)cc2)o1)C(C)C`, the inhibition was 17%.

On to `CC(=O)Nc1ccc(NS(=O)(=O)Cc2ccccc2)cc1`, for which the inhibition is 3.4%.

In the case of `c1cc(Nc2cccc3nccnc23)c2nccnc2c1`, the inhibition was 54.4% (active).

`O=C(CNc1ccc2ccccc2c1)N/N=C/c1ccc([N+](=O)[O-])o1`: the inhibition is 46.2%.

`Cn1ncc(N=Cc2ccccc2)c1C(=O)Nc1cccc(Cl)c1`: the inhibition is 14.7%.

As for `COc1cc(Br)cc(C=Nc2cccc(C(F)(F)F)c2)c1O`, the inhibition is 15.9%.

Take `Cc1cc(C)c(S(=O)(=O)Nc2ccc(O)c(Sc3ncn[nH]3)c2)c(C)c1`: the inhibition is 13.7%.

As to `CC(=O)c1cc(N2CCOCC2)ccc1[N+](=O)[O-]`, the inhibition was 2.8%.

Turning to `CC(C)OC(=O)CSc1nnc2c(n1)[nH]c1ccc(F)cc12`, the inhibition was -5.2%.

Consider `O=C1CN2NC(=S)N(c3ccc(Cl)cc3)C2=CN1c1ccc(Cl)cc1`, for which the inhibition is -2.8%.

For `Cc1cc(=O)oc2c(CN(CC(C)C)CC(C)C)c(O)ccc12`, the inhibition is -3.3%.

Turning to `Nc1ccccc1Nc1cc(-c2ccccc2)[nH]n1`, the inhibition was 28%.

Consider `OCCN1CCN(c2ncnc3nc[nH]c23)CC1`, for which the inhibition is 10.7%.

On to `O=C(NC(Cc1c[nH]c2ccccc12)C(=O)NCCCN1CCOCC1)c1cccs1` (configuration not stated), for which the inhibition is 11.4%.

Take `O=C(CCc1ccccc1)NNC(=O)C1CCCCC1`: the inhibition was -4.6%.

Take `O=C(O)c1cn(Cc2cccnc2)c(=O)c2ccccc12`: the inhibition is 1.5%.

`CCOC(=O)c1c(C)oc2c1cc(O)c1ccccc12`: the inhibition is 54.3% (active).

With `COC(=O)c1ccc(OC(=O)c2ccco2)cc1`, the inhibition was -6.2%.

Take `O=c1cc(Nc2ccc3c(c2)OCO3)[nH]c(=O)n1-c1ccc(Br)cc1`: the inhibition is 1.9%.

For `CCOc1cc(N2CCOCC2)c(OCC)cc1NC(=O)COC(=O)[C@@H]1CCCN1S(=O)(=O)c1ccccc1F`, the inhibition was 53% (active).

Take `O=C(c1ccc(Cl)cc1Cl)N1CCC(c2nc3c(nnn3Cc3ccco3)c(=O)[nH]2)CC1`: the inhibition is 14.6%.

As to `COc1cc(OC)c(C2CC(=O)N3CN(c4ccccc4C)CSC3=C2C#N)cc1OC` (configuration not stated), the inhibition was -1.4%.

Regarding `COc1ccccc1NC(=S)NNC(=S)Nc1ccc(OC(F)F)cc1`, the inhibition is 5.4%.

For `COc1ccc(NC(=O)CSc2ncnc3c2cnn3Cc2ccccc2)cc1`, the inhibition is 8.2%.

Turning to `CCOC(=O)/C(C#N)=C1/SC(CC)C(=O)N1c1ccc(C)cc1` (configuration not stated), the inhibition is -25%.

As for `CCC(C)(C)NC(=O)c1cc(C(=O)OC)cc([N+](=O)[O-])c1`, the inhibition was -6.6%.

Turning to `CCN(CC)c1ccc(NC(=S)NC(=O)Cc2ccccc2)cc1`, the inhibition was 50.1% (active).

As for `Cc1ccc(N=Cc2cc(Br)cc(Cl)c2O)cc1`, the inhibition was 50.8% (active).

In the case of `N#CC1(c2nc3ccccc3[nH]2)CC1c1ccc2c(c1)OCO2` (configuration not stated), the inhibition is 0.1%.

As for `Oc1ccc(/C=N/NC(=S)Nc2cccnc2)c(O)c1`, the inhibition is -11.9%.

For the compound `CCN1CCN(C(=S)Nc2ccc3nc4n(c(=O)c3c2)CCCCC4)CC1`, the inhibition is -3.2%.

In the case of `O=C(c1ccccc1)c1cc2c(cc1[N+](=O)[O-])OCCO2`, the inhibition is 10.9%.

`COc1cccc2c(=O)c(SC(F)(F)C(F)C(F)(F)F)c(C)[nH]c12` (configuration not stated): the inhibition is 6.8%.

As to `Cc1cccc(NC(=O)Cn2nnc(-c3ccc(CN4CCCC4)cc3)n2)c1C`, the inhibition is 0.5%.

As for `CC1(C)CC(=O)C(C2=NC(C)(C)Cc3ccccc32)=C(O)C1`, the inhibition was -9.5%.

Take `O=C(NCc1ccco1)C(=O)NCC1OCCCN1S(=O)(=O)c1ccccc1` (configuration not stated): the inhibition was -6.2%.

Take `Cn1c(=O)c2c(nc(SCC(=O)Nc3ccccc3)n2C)n(C)c1=O`: the inhibition is 6.1%.

Regarding `Cc1ccc(C(NC(=O)C(C)C)c2cc([N+](=O)[O-])c3cccnc3c2O)cc1` (configuration not stated), the inhibition was 53.9% (active).

In the case of `Cc1ccc(NC(=O)c2cc3ccccc3o2)cc1S(=O)(=O)N(C)C`, the inhibition was 36.9%.

Turning to `COc1ccc(-c2noc(-c3cccnc3)n2)cc1OC`, the inhibition is -11.6%.

For `COc1ccc(N2CCN(C(=O)c3cccc(F)c3)CC2)c([N+](=O)[O-])c1`, the inhibition is 11.8%.

Turning to `O=S(=O)(c1ccc(Br)cc1)N1CCN=C1SCc1cccnc1`, the inhibition is 0.3%.

As to `Cc1ccccc1NC(=S)NC12CN3CN(CN(C3)C1)C2`, the inhibition is 1.3%.
